T cruzi growth-1 = T. cruzi intracellular proliferation inhibitors, primary screen, cell-based, beta-gal Tulahuen parasites, NIH3T3 host, luminescence | T. cruzi beta-gal in NIH3T3, GalScreen luminescence, 90 h | inhibition, % at 8.34 µM | 77,000 tested, 5.9% active;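 active = mean inhibition above about 93%, with at least 55% of replicates each passing it, limit read from the data, passing the limit was not always enough; inconclusive = only one of those two conditions holds; inactive = neither condition holds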
Pf Dd2 inh = P. falciparum Dd2 growth inhibitors, primary screen, SYBR Green fluorescence, single dose replicates; 72 h; hits give low values; activity change, % at 10 µM; 94,000 tested, 2.3% active; AID 1159554, 2015; in the data active = activity change below about -80%; inconclusive = no clear call, values can overlap the other calls
C diff growth = C. difficile growth inhibitors, primary screen, HTS; Clostridium difficile clinical isolate growth, OD600, 24 h; hits give low values; growth activity, negative = inhibition, % at 16 µg/mL (by protocol); 86,000 tested, 0.25% active;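 active = mean growth activity at or below -80% and every replicate also at or below -80%; inconclusive = mean at or below -80% but some replicate above -80%; inactive = mean growth activity above -80%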;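 also: 0% = DMSO wells and -100% = levofloxacin 16 µg/mL wells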
T cruzi growth-2 = T. cruzi intracellular proliferation inhibitors, confirmation, cell-based, NIH3T3 host, beta-gal parasite, luminescence, cherry-pick. shares compounds with T cruzi growth-1. 5,600 tested, 72% active. inhibition, % at 8.35 µM. T. cruzi beta-gal in NIH3T3, GalScreen luminescence, 90 h. AID 651739, 2012;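 active = mean replicate inhibition above about 95% and at least 55% of replicates individually reaching it, limit read from the data; inconclusive = only one of the two criteria is met; inactive = neither criterion is met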
T cruzi growth-3 = inhibitors of intracellular T. cruzi replication, confirmation, NIH3T3 host cells, beta-gal parasites, cherry-pick, set 2. shares compounds with T cruzi growth-1. T. cruzi beta-gal in NIH3T3, GalScreen luminescence, 90 h. inhibition, % at 2.09 µM. 5,600 tested, 21% active;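 active = mean inhibition above about 95%, with at least 55% of replicates also reaching it, limit read from the data; inconclusive = meets just one of the two conditions; inactive = meets neither condition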;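 also: plate controls were neutral control median for no effect and positive control median for full effect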
NIH3T3 tox = cytotoxicity in mouse NIH/3T3 fibroblasts, confirmation, cytotoxicity control for T. cruzi proliferation inhibitor project, cell-based, cherry-pick, single point. AID 651742, 2012. 5,600 tested, 14% active. NIH/3T3 viability, CellTiter-Glo ATP luminescence, 90 h. shares compounds with T cruzi growth-1. cytotoxicity (signal decrease), % at 8.35 µM;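 active = mean signal decrease across replicates above about 35% based on untreated-well scatter, with enough replicates individually passing, limit read from the data; inconclusive = no rule stated though some were filed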;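 also: 0% = median of neutral control wells and 100% = median of positive control wells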
3T3 cytotox 2 = NIH/3T3 fibroblast cytotoxicity, confirmation, cytotoxicity control, cell-based, cherry-pick, single point, set 2; shares compounds with T cruzi growth-1; AID 651744, 2012; NIH/3T3 viability, CellTiter-Glo ATP luminescence, 90 h; 5,600 tested, 56% active; inhibition, % at 24.9 µM;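 active = mean loss of cell viability signal at or above a set limit, and enough replicates individually reaching it; inconclusive = meets only the mean limit or only the replicate share; inactive = meets neither condition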;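 also: 0% = median of neutral control wells and 100% = median of positive control wells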
The depositor's hits bear a star; ? = inconclusive; . = no result given. Most compounds without a hit are left out; they make up all but 6.7% or so of the library.

SMILES | T cruzi growth-1 | Pf Dd2 inh | C diff growth | T cruzi growth-2 | T cruzi growth-3 | NIH3T3 tox | 3T3 cytotox 2
C[C@@H]1CCCCO[C@H](CN(C)Cc2ccc(C(=O)O)cc2)[C@@H](C)CN([C@@H](C)CO)C(=O)c2cc(NC(=O)Nc3ccccc3)ccc2O1 | -48 | 32 | 3 | . | . | . | .
CN(C)C(=O)c1ccc(-c2ccc([C@@H]3[C@@H](CO)N(C(=O)C4CC4)[C@H]3C#N)cc2)cc1 | 67 | -14 | 1 | . | . | . | .
CN1C(=O)c2cc(NC(=O)Nc3ccccc3F)ccc2OC[C@@H]2O[C@H](CC(=O)NCCc3ccncc3)CC[C@@H]21 | 28 | 12 | -20 | . | . | . | .
C[C@H](CO)N1C[C@H](C)[C@H](CN(C)C(=O)NC2CCCCC2)Oc2ncc(C#CCN(C)C)cc2C1=O | 21 | 34 | . | . | . | . | .
CO[C@@H]1CN(C)C(=O)c2cc(NC(=O)Nc3ccccc3)ccc2OC[C@H](C)N(C(=O)CC2CC2)C[C@@H]1C | 39 | -56 | . | . | . | . | .
COc1ccc(S(=O)(=O)N(C)C[C@@H]2Oc3c(NS(C)(=O)=O)cccc3C(=O)N([C@@H](C)CO)C[C@@H]2C)cc1 | -21 | 16 | 2 | . | . | . | .
C[C@H](CO)N1C[C@H](C)[C@@H](CN(C)Cc2ccc(C(=O)O)cc2)Oc2ncc(C#CCN(C)C)cc2C1=O | -21 | 5 | 3 | . | . | . | .
C[C@@H]1CN([C@H](C)CO)C(=O)c2cc(NC(=O)Cc3ccccc3)ccc2O[C@@H]1CN(C)Cc1ccc(C(F)(F)F)cc1 | 34 | 9 | 0 | . | . | . | .
C[C@@H]1CCCCO[C@@H](CN(C)Cc2ccc(C(F)(F)F)cc2)[C@H](C)CN([C@@H](C)CO)C(=O)c2cc(NC(=O)NC3CCCCC3)ccc2O1 | ? | -10 | -3 | 98* | 118* | 11 | -8
Cc1noc(C)c1S(=O)(=O)Nc1ccc2c(c1)C(=O)N([C@@H](C)CO)C[C@@H](C)[C@@H](CN(C)Cc1ccc(C(=O)O)cc1)OCCCC[C@H](C)O2 | -25 | 3 | 5 | . | . | . | .
Cc1ccc(S(=O)(=O)Nc2ccc3c(c2)C(=O)N([C@H](C)CO)C[C@H](C)[C@H](CN(C)S(=O)(=O)c2c(C)noc2C)OCCCC[C@@H](C)O3)cc1 | 23 | 48 | 4 | . | . | . | .
COc1ccc2c3c([nH]c2c1)[C@H](CO)N(C(=O)C1CCCCC1)CC31CCN(S(C)(=O)=O)CC1 | . | 2 | -8 | . | . | . | .
C[C@@H]1CCCCO[C@@H](CN(C)S(=O)(=O)c2ccc(Cl)cc2)[C@H](C)CN([C@@H](C)CO)C(=O)c2cc(NS(=O)(=O)c3cccs3)ccc2O1 | 102* | . | -9 | 105* | 83 | 21 | -2
CC(C)NC(=O)Nc1ccc2c(c1)CC(=O)N([C@H](C)CO)C[C@H](C)[C@H](CN(C)S(=O)(=O)c1ccc(F)cc1)O2 | 40 | -7 | -3 | . | . | . | .
COc1ccc(S(=O)(=O)Nc2ccc3c(c2)C(=O)N([C@H](C)CO)C[C@@H](C)[C@@H](CN(C)C(=O)C2CCCCC2)OCCCC[C@@H](C)O3)cc1 | 78 | -76 | -1 | . | . | . | .
CCc1cnc(N2[C@H](C#N)[C@H](c3ccc(C#CC(C)C)cc3)[C@@H]2CO)s1 | 96* | -38 | -6 | 100* | 113* | 6 | 0
C[C@@H]1CCCCO[C@@H](CN(C)CC2CC2)[C@H](C)CN([C@H](C)CO)C(=O)c2cc(NC(=O)Nc3ccccc3)ccc2O1 | 86 | -35 | . | . | . | . | .
CN(C)C(=O)c1ccc(-c2ccc3c(c2)[C@@H]2[C@@H](CCN2Cc2cncnc2)[C@@H](CO)N3)cc1 | 69 | 13 | -2 | . | . | . | .
COc1ccc2c3c([nH]c2c1)[C@@H](CO)N(Cc1ccc(Cl)cc1)CC31CN(Cc2nccs2)C1 | . | -70 | 4 | . | . | . | .
C[C@@H]1CN([C@H](C)CO)C(=O)c2cccc(NC(=O)Nc3ccc(C(F)(F)F)cc3)c2O[C@@H]1CN(C)Cc1ccc(Oc2ccccc2)cc1 | 120* | -33 | -25 | 97* | 98* | 29 | 104*
C[C@H]1CN([C@@H](C)CO)S(=O)(=O)c2ccc(-c3ccccc3)cc2O[C@H]1CN(C)C(=O)c1ccccc1F | 63 | -51 | 8 | . | . | . | .
O=C(Nc1ccc(C(F)(F)F)cc1)Nc1ccc2c(c1)[C@@H]1C[C@@H](CC(=O)N3CCc4ccccc4C3)O[C@@H](CO)[C@@H]1O2 | 77 | -52 | 11 | . | . | . | .
CO[C@H]1CN(C)C(=O)c2cc(NC(=O)Nc3cccc(Cl)c3)ccc2OC[C@H](C)NC[C@H]1C | 42 | -77 | . | . | . | . | .
COc1ccc(S(=O)(=O)N(C)C[C@H]2Oc3cc(-c4ccccc4OC)ccc3S(=O)(=O)N([C@H](C)CO)C[C@H]2C)cc1 | 123* | -62 | 5 | 99* | 58 | 21 | 37*
CC(C)CC#Cc1ccc([C@@H]2[C@@H](CO)N3CCCCN(C(=O)NC4CCCC4)C[C@@H]23)cc1 | 102* | -11 | 18 | 101* | 64 | 20 | 107*
SMILES | T cruzi growth-1 | Pf Dd2 inh | C diff growth | T cruzi growth-2 | T cruzi growth-3 | NIH3T3 tox | 3T3 cytotox 2
CCCC#Cc1ccc2c(c1)O[C@@H](CN(C)Cc1cccnc1)[C@@H](C)CN([C@H](C)CO)S2(=O)=O | 109* | 15 | 5 | 101* | 96* | ? | 29*
C[C@@H]1CN([C@H](C)CO)C(=O)Cc2cc(NS(=O)(=O)c3cccs3)ccc2O[C@H]1CN(C)S(=O)(=O)c1cn(C)cn1 | 2 | -2 | -2 | . | . | . | .
Cc1ccc(S(=O)(=O)N(C)C[C@@H]2Oc3ccc(NC(=O)CCCCCC(=O)Nc4ccccc4N)cc3CC(=O)N([C@@H](C)CO)C[C@H]2C)cc1 | 16 | -68 | -6 | . | . | . | .
Cc1ccc(S(=O)(=O)Nc2ccc3c(c2)CC(=O)N([C@H](C)CO)C[C@H](C)[C@H](CN(C)Cc2ccc4c(c2)OCO4)O3)cc1 | 51 | -11 | -5 | . | . | . | .
C[C@H](CO)N1C[C@H](C)[C@H](CN(C)C(=O)Nc2ccc(C(F)(F)F)cc2)Oc2c(NC(=O)c3ccc(-c4nccs4)cc3)cccc2C1=O | 116* | -44 | . | 102* | 72 | 31 | 84*
C[C@H]1CCCCO[C@H](CN(C)CC2CCCCC2)[C@@H](C)CN([C@@H](C)CO)C(=O)c2cc(NC(=O)Nc3ccccc3)ccc2O1 | 82 | -73 | 5 | . | . | . | .
COCC#Cc1ccc([C@H]2[C@H](CO)N3CCCCN(Cc4cncnc4)C[C@@H]23)cc1 | 115* | 15 | -4 | 98* | 48 | -11 | -9
COc1cccc(S(=O)(=O)Nc2ccc3c(c2)OC[C@@H](C)NC[C@H](C)[C@@H](OC)CN(C)C3=O)c1 | 75 | 25 | -1 | . | . | . | .
C[C@H](CO)N1C[C@H](C)[C@@H](CN(C)Cc2ccc(C(F)(F)F)cc2)Oc2ccc(NS(C)(=O)=O)cc2CC1=O | 118* | 1 | 13 | 109* | 103* | -1 | 47*
